Compound activity deposited in PubChem by National Center for Advancing Translational Sciences (NCATS).
G9a block: G9a (human) methyltransferase inhibition; Q96KQ7; G9a H3K9 monomethylation, AlphaScreen, 2 h; Potency, µM (top dose mostly 102 µM), without a hit: top-dose activity, negative = inhibition, actives largely listed as inhibitors; actives 8.8% (n = 350,000); AID 504332; also: % is scaled to controls: 0 for no effect and ±100 for the full control effect; nearly all actives have a fitted effect of over 75% in size
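Compounds were preincubated with 20 nM G9a for 15 min, after which biotinylated H3K9 peptide (500 nM) and SAM (20 uM) started a 2 h room-temperature reaction. Monomethylated product was quantified by antibody-based AlphaScreen chemiluminescence.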
HP1b chromo inh: blocks HP1-beta chromodomain binding to methylated histone tails; P83916; AlphaScreen HP1-beta / biotin-H3K9me3 peptide binding; Potency, µM (series often up to 114 µM), inactives show at the highest dose activity change, negative = inhibition, usual class: inhibitors; actives 0.56% (n = 390,000); AID 540317; also: nearly all actives have a fitted effect of over 70% in size
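HP1-beta protein (50 nM final) preincubated 30 min at room temperature with biotinylated H3(1-18)K9me3 peptide (50 nM) in PBS pH 7.4, 0.01% Tween-20, then compound added for 30 min. AlphaScreen streptavidin donor/nickel chelate acceptor beads (10 ug/mL final), 30 min dark, luminescence read.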
PLK1 PBD inh: PLK1 (human) polo-box domain binding inhibition | Plk1 PBD binding of FITC phosphopeptide, fluorescence polarization | AID 720504 | Potency, µM, for inactives: max response, negative = inhibition, most hits filed as inhibitors | actives 2.8% (n = 360,000); also: series mostly up to about 57 µM; % is scaled to controls: 0 for no effect and ±100 for the full control effect; nearly all actives have a fitted effect of over 65% in size
JMJD2A Tudor: JMJD2A Tudor domain (human) inhibition; AID 504339; AlphaScreen JMJD2A-Tudor / H3K4me3 peptide binding; Potency, µM (highest dose often 114 µM), for inactives: at the highest dose activity change, negative = inhibition, most hits filed as inhibitors; actives 4.4% (n = 390,000); also: % is scaled to controls: 0 for no effect and ±100 for the full control effect; nearly all actives have a fitted effect of over 50% in size
BAZ2B block: BAZ2B (human) inhibition; AID 504333; Potency, µM (doses to about 114 µM), for the others: at the highest dose activity change, negative = inhibition, actives largely listed as inhibitors; AlphaScreen BAZ2B-H3K14Ac peptide displacement; actives 4.4% (n = 360,000); Q9UIF8; also: % is scaled to controls: 0 for no effect and ±100 for the full control effect; nearly all actives have a fitted effect of over 60% in size
Target sequence (Q9UIF8 whole entry, looked up): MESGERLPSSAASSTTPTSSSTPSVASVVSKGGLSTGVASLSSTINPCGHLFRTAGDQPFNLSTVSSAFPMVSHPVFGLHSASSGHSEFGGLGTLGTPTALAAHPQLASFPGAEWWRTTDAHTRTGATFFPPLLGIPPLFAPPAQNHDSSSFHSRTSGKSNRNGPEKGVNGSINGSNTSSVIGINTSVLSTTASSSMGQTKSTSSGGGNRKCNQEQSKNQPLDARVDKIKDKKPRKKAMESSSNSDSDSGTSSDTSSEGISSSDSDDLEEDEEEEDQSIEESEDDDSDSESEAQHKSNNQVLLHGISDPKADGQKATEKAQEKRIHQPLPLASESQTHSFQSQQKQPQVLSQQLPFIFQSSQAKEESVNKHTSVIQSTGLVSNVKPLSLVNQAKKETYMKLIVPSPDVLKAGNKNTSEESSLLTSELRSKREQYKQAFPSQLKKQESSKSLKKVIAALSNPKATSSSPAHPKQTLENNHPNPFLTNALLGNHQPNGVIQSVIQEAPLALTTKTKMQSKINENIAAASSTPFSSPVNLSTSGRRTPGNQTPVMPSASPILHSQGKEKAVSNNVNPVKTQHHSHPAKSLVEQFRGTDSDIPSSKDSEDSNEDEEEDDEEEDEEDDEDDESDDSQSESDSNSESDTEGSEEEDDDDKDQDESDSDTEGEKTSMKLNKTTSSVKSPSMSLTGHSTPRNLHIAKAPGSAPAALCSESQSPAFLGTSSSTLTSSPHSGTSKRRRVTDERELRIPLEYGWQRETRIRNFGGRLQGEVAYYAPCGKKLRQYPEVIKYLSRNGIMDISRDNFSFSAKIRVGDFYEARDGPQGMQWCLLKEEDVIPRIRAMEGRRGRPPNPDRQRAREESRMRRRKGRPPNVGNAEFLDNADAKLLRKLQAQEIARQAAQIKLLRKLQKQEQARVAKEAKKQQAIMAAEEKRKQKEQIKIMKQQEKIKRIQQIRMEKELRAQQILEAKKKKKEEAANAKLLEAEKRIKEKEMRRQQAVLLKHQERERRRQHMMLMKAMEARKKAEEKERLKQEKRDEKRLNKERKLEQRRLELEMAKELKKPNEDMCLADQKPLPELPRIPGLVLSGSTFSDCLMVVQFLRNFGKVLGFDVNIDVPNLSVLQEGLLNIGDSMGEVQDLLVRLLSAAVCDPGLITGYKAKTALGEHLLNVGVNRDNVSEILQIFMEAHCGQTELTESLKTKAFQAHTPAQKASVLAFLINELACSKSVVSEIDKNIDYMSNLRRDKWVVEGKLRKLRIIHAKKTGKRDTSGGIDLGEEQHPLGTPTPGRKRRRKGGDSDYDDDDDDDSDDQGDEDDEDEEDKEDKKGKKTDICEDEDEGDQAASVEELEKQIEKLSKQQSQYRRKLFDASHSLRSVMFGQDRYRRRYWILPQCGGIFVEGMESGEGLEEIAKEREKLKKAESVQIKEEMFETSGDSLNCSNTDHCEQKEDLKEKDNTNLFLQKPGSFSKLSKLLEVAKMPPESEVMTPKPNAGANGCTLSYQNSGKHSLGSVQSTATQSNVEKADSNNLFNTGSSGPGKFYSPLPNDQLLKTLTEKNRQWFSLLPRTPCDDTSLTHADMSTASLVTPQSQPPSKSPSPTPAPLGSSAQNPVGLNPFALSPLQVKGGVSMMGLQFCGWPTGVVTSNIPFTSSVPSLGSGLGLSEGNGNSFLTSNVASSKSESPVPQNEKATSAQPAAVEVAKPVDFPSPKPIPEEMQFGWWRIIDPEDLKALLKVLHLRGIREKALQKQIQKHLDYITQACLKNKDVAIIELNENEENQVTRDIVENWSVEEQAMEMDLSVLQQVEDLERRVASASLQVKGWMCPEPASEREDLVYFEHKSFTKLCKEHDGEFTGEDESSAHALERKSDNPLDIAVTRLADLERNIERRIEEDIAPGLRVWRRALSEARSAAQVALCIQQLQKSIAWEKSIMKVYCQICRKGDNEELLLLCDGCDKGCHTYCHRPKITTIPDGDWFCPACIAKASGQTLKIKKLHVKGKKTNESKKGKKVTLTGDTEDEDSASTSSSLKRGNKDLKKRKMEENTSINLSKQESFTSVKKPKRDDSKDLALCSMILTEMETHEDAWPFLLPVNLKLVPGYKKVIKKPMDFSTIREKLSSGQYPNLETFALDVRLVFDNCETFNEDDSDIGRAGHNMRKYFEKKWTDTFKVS
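AlphaScreen luminescence quantifies BAZ2B engagement of H3K14Ac peptide; the protein and biotinylated peptide are both at 50 nM final, buffer PBS pH 7.4 with 0.01% Tween-20, all steps at room temperature.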
Sfp PPTase inh: inhibitors of Bacillus subtilis Sfp phosphopantetheinyl transferase; Q9F4F7; actives 3.5% (n = 310,000); Potency, µM, without a hit: largest response in the series, negative = inhibition, usual class: inhibitors; Biochemical Sfp PPTase activity, qHTS;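 also: the enzyme is Sfp with the accession as filed and its product quenches rhodamine fluorescence; 0% = enzyme reaction without inhibitor and -100% = no enzyme wells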
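Step 1, compound plus 15 nM Sfp-PPTase, 15 min, room temperature. Step 2, add rhodamine-CoA (5 uM) and BHQ-2-YbbR (12.5 uM). Step 3, read 525/598 nm fluorescence at 0 and 30 min.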
* hit, by the source's call; u = inconclusive; x = no result shown; ! = not active in a repeat; [ ] = dose if it differs, or a comment. An excerpt weighted towards active compounds, which were near 12% of everything screened. Calls follow the shape of the dose curve; as a rule, active = well fitted curve in the direction sought with a large enough effect; inconclusive = small, poorly fitted or top-dose-only effect, or another doubt; inactive = no such curve, though single readings can be large; an effect the other way counts as inactive or inconclusive. Potency is read from the fitted curve at half-maximal effect.

SMILES	G9a block	HP1b chromo inh	PLK1 PBD inh	JMJD2A Tudor	BAZ2B block	Sfp PPTase inh
COC(=O)C1=NOC2(C=C(Br)C(OC)=C(Br)C2=O)C1 (stereo unspecified)	x	x	x	x	x	0.794µM*
CCc1ccc(NC(=O)Nc2cc(C(=O)NCC3CCCO3)ccc2N2CC3CC(C2)c2cccc(=O)n2C3)cc1 (stereo unspecified)	u	4.9%	u	u	-14.5%	9.9%
Cc1cccc(C)c1N1C(=O)[C@@H]2C(c3ccccc3Cl)=NO[C@@H]2C1=O	50.1µM*	5.5%	-7.6%	-10.1%	-1.7%	8.4%
O=C(Nc1c(C(=O)N2CCN(c3ccccc3F)CC2)oc2ccccc12)c1ccc(Br)o1	-45.9%[59 µM]	-15.6%	x	-28.5%	-14.7%	x
CC(C)(C)[C@H]1COC(=O)[C@H](Cc2ccc(F)cc2)CC/C=C/C[C@@H](CC(=O)N[C@H](CO)Cc2ccccc2)C(=O)N1	x	16.1%	-2.7%	u	x	x
Cc1ccc(C(=O)N/C(=C\c2ccc(Cl)cc2)C(=O)NC2CCCCC2)cc1	5.1%[59 µM]	47.2%	x	-5.6%	4.7%	x
COc1ccccc1C(=O)Nc1cccc(NC(C)=O)c1	2.5%[59 µM]	0.2%	3.2%	-19.2%	10.6%	9.9%
Cc1ccccc1N1CCN(CCCCN2C(=O)C3CCCN3C2=O)CC1 (stereo unspecified)	2.2%[59 µM]	16.9%	-9.0%	-5.7%	-26.5%	-13.6%
CC(C)N1CCCC(C)(C(=O)Nc2nc3ccccc3n2C)C1 (stereo unspecified)	x	x	-0.1%	x	x	x
CCOc1ccccc1NC(=O)C(Sc1ccccc1)c1ccccc1 (stereo unspecified)	74.4%[59 µM]	47.9%	21.2µM*	-6.8%[11.4 µM]	39.2%	8.5%
C#CCOCCOCCOCCNc1nc(N2CCN(C(=O)[C@H]([C@@H](C)CC)n3cc([C@@H](N)Cc4ccc(O)cc4)nn3)CC2)nc(N2CCN(C(=O)[C@H](CCCCN)n3cc([C@@H](N)CO)nn3)CC2)n1	u	x	x	x	50.1µM*	2.1%
O=c1c2oc3ccccc3c2[nH]c(=S)n1-c1ccc(F)cc1	50.1µM*	37.0%	-11.3%	6.4%	x	79.4µM*
CCc1ccc(NC(=O)N(CCN2CCOCC2)Cc2ccc3c(c2)CCCN3CC)cc1	31.6µM*	28.2µM*	-13.9%	22.4µM*	u	u
Cc1c(Cl)cnc(NC(=O)CSc2nncs2)c1Cl	5.4%[59 µM]	17.8%	-14.1%	-9.3%	-7.1%	9.9%
COc1ccc(CC(=O)NCc2ccc3c(c2)CCN3C(=O)c2ccc(C)cc2)cc1OC	3.2%[59 µM]	-19.6%	x	-36.0%	-37.9%	x
Nc1nc(SCC(=O)O)[nH]c(=O)c1NC(=O)c1ccco1	x	9.7%	-4.9%	-12.0%	-2.1%	-18.0%
O=C(NCC#CCOCc1ccccc1)c1ccccc1	50.1µM*	41.4%	26.7µM*	-5.6%	3.6%	-3.3%
CCSc1nc(-c2ccccc2)c(C#N)c(=O)[nH]1	-33.2%[59 µM]	16.3%	-4.6%	-16.9%	-5.2%	10.2%
CCCCC(=O)Nc1ccc(N2CCCC2)cc1	x	-10.3%	-2.5%	u	x	x
COC(=O)Cn1cc(C#N)c2ccccc21	10µM*	16.8%	-7.0%	-8.3%	0.4%	1.1%
COc1ccc(N2C(=O)C3C4C=CC(c5ccccc5)(C3C2=O)C2C(=O)N(c3ccc(OC)cc3)C(=O)C42)cc1 (stereo unspecified)	u	38.3%	-8.0%	-17.6%	-17.8%	10.6%
Cc1onc(-c2ccccc2)c1C(=O)NCc1ccco1	50.1µM*	21.7%	-11.6%	-10.9%	8.1%	u
CCOc1ccccc1C(O)C1=CC(=O)c2ccccc2C1=O (stereo unspecified)	x	-21.2%	u	25.1µM*	x	x
O=C(O)c1cccc(Cn2c(Cl)c(/C=N/NC(=O)c3ccccc3)sc2=O)c1	31.4%[0.501 µM]	40.8%	-5.9%	-2.1%	-28.6%	12.2%
CC(C)Cc1cc(C(=O)Nc2sc3c(c2C#N)CCCC3)no1	-32.9%	30.6%	u	19.0%	48.5%	-16.7%
SMILES	G9a block	HP1b chromo inh	PLK1 PBD inh	JMJD2A Tudor	BAZ2B block	Sfp PPTase inh
COc1ccccc1-c1cc2nc(C)c(CCC(=O)NCc3ccco3)c(C)n2n1	50.1µM*	13.0%	-17.2%	u	-8.8%	10.4%
Cc1ccc(C2NC(c3ccc4c(c3)OCO4)=CC(c3cc(Br)ccc3O)N2)cc1 (stereo unspecified)	x	11.2%[57 µM]	x	-22.3%[57.1 µM]	x	x
CSc1ccc(CN(C)C(=O)c2cc(Cl)c3c(c2)OCCO3)cc1	56.2µM*	12.6%	0.4%	-16.8%	u	4.0%
COc1ccc(N=C2NC(=O)/C(=C\c3ccco3)S2)cc1	u	u	-23.7%	u	28.2µM*	u
Cc1ccc(NC(=O)C2CCCN(S(=O)(=O)c3cnc[nH]3)C2)c(Br)c1 (stereo unspecified)	24.2%[59 µM]	-1.8%	23.8µM*!	u	10.0%	8.5%
Cc1ccc(Cn2ccc(NC(=O)c3noc4c3CCc3ccccc3-4)n2)cc1	29.9%[59 µM]	16.4%	-6.4%	-2.0%	-6.6%	15.8µM*
O=C(CSc1n[nH]c(-c2cccnc2)n1)Nc1ccc(Br)cc1	8.91µM*	12.9%	-15.2%	-33.6%	1.8%	-7.9%
C[C@@H]1C(=O)O[C@H]2C[C@@]34[C@H]5C[C@@H](C(C)(C)C)[C@]36[C@H](OC(=O)[C@H]6O)O[C@]4(C(=O)O5)[C@]21O	x	x	x	x	x	5.1%
O=C(CC1SC(N2CCOCC2)=NC1=O)Nc1ccc(Cl)cc1 (stereo unspecified)	50.1µM*	30.9%	-2.9%	0.3%	6.9%	x
Cc1ccc(S(=O)(=O)NC(CC(C)C)C(=O)Nc2nccs2)cc1 (stereo unspecified)	-0.2%	24.8%	-8.6%	-4.1%	-3.7%	9.4%
COC(=O)/C(=C\C=C\c1ccccc1)NC(=O)c1ccccc1	-15.5%	-3.3%	13.4µM*	25.1µM*	-4.1%	-6.4%
COc1ccc(NC(=O)c2cc(C3CCCCN3S(=O)(=O)c3cn(C)cn3)on2)c(C)c1 (stereo unspecified)	x	x	-0.6%	x	x	x
O=C(NCc1ccc(F)cc1F)[C@@H]1CCCN1C(=O)[C@@H]1CCCN1C(=O)c1cccc2ccccc12	x	x	-13.4%	x	x	x
COC(Cn1c(-c2cccc(S(=O)(=O)N(C)C)c2)n[nH]c1=S)OC	10µM*	-0.5%	0.0%	7.94µM*	x	-11.5%
CCN(c1ccccc1)S(=O)(=O)c1ccc(Oc2ccc(-n3ccnc3)cc2)nc1	22.8%[59 µM]	-6.3%	-2.5%	89.1µM*	u	-7.8%
CC(O)CN(Cc1cccc(Cl)c1)CC(C)O (stereo unspecified)	u	-25.1%	-0.7%	3.55µM*	56.2µM*	-2.8%
Cc1cc(NCc2ccccn2)nc2ccccc12	12.3%	45.6%	-9.3%	-20.3%	-4.4%	-11.3%
